This is an account of results in PubChem BioAssay AID1423 (NMMLSC, 2008).

Out of some 220,000 compounds screened, about 750 (0.34%) were called active. No stated cut-off is given here; in the data, active means response below about 60% or above about 140%; inactive means in between. Many of the other results were omitted from the sample, so actives are more common in it than they were.

Guanine nucleotide-binding protein G(o) subunit alpha (Homo sapiens), sequence (P09471 whole entry, looked up): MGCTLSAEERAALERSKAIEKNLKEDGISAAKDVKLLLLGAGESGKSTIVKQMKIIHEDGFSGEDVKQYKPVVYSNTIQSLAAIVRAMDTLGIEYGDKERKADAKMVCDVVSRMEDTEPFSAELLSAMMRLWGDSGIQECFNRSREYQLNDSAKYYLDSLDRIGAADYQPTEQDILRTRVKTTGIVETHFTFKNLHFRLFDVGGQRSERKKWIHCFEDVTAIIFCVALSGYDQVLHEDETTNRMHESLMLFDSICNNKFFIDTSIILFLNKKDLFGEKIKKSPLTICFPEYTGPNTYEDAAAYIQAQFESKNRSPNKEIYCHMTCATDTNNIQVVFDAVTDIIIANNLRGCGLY

This test addresses Guanine nucleotide-binding protein G(o) subunit alpha (Homo sapiens) (UniProt P09471). Description: compounds changing RGS8 association with Galphao – biochemical, multiplexed bead flow cytometry, primary screen (AID 1423).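 Further: Galphao activated as the GDP aluminium fluoride complex binding bead-coupled RGS8.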 The note with it: at 10 µM, actives lie on both sides.
For `Cc1ccc(N(CC(O)CN2CCCC2)S(=O)(=O)c2ccccc2)cc1` (stereo unspecified), the response (percent of control binding) is 97.6% (inactive).
As for `COc1ccccc1-n1c(-c2cc(-c3ccco3)[nH]n2)n[nH]c1=S`, the figure is 6.3% (active).
Regarding `CC(=O)c1cc2c(cc1NC(=O)CN1CCCCCC1)OCO2`, the response (percent of control binding) is 111% (inactive).
For the compound `CCCc1ccc(C(=O)[C@@H]2[C@@H](C(C)=O)N3c4ccc(F)cc4C=C[C@@H]3[C@@]23C(=O)Nc2ccccc23)cc1`, the response (percent of control binding) is 94.4% (inactive).
As to `CC(=O)n1cc([C@@H]2C=C(C(=O)N3CCN(Cc4ccc5c(c4)OCO5)CC3)O[C@H](OCc3ccc(CO)cc3)C2)c2ccccc21`, the response (percent of control binding) is 102% (inactive).
As for `O=C1CCC/C(=N\NC(=O)NC2CCCCC2)C1`, the response (percent of control binding) is 100% (inactive).
In the case of `COc1cccc2c(N/N=C/c3ccco3)cc(C)nc12`, the response (percent of control binding) was 96.9% (inactive).
For the compound `N=C1C(=O)OCC1c1ccccc1NC(=O)CN1CCCCC1` (stereo unspecified), the response (percent of control binding) is 100% (inactive).
As for `O=C(Cn1nnc(-c2ccccc2)n1)N/N=C/c1ccc(-c2ccc(Cl)cc2)o1`, the response (percent of control binding) is 101% (inactive).
As for `CCc1nnc(NC(=O)CCCSc2nc3ccccc3[nH]2)s1`, the response (percent of control binding) was 101% (inactive).
As for `CC(C)(C)NC(=O)NC(=O)COC(=O)Cc1c(F)cccc1Cl`, the response (percent of control binding) is 99.5% (inactive).
With `Nc1ccc(C(=O)OCC(=O)NC2CCS(=O)(=O)C2)cc1[N+](=O)[O-]` (stereo unspecified), the response (percent of control binding) was 6.98% (active).
For `COc1ccc(C(=O)COC(=O)c2ccc3ccccc3n2)cc1`, the response (percent of control binding) was 28.9% (active).
Consider `Cc1onc(-c2ccc(Cl)cc2)c1-c1ccnn1S(=O)(=O)c1ccc(Cl)cc1`, for which the response (percent of control binding) was 98.9% (inactive).
In the case of `O=C(CN1CCOCC1)Nc1ccccc1`, the response (percent of control binding) is 145% [activator] (active).
For the compound `O=C(CSc1nnc(-c2cccs2)n1Cc1ccccc1)N1CCc2ccccc2C1`, the response (percent of control binding) was 97% (inactive).
On to `COc1cc(C2/C(=C(\O)c3ccc4c(c3)CC(C)O4)C(=O)C(=O)N2Cc2ccco2)ccc1O` (stereo unspecified), for which the response (percent of control binding) is 12.8% (active).
In the case of `C=C(C)CNC(=S)/N=c1\scc(C)n1CC`, the response (percent of control binding) is 98.7% (inactive).
With `O=C(CC1SC(=Nc2ccccc2F)N(CCN2CCOCC2)C1=O)Nc1ccc(F)cc1F` (stereo unspecified), the response (percent of control binding) was 97.3% (inactive).
To `CCCC(=O)n1nc(-c2ccccc2)nc1N` belongs 20.9% (active).
Take `Cc1cccc(C)c1NC(=O)Nc1ccccc1-n1ccnc1`: the response (percent of control binding) was 101% (inactive).
`COc1ccc(CNCCCO)cc1OC`: the response (percent of control binding) was 108% (inactive).
In the case of `CC(C)NC(=O)c1ccc(Sc2ccccc2)c([N+](=O)[O-])c1`, the response (percent of control binding) was 103% (inactive).
`Cn1nc(-c2ccccc2)c(CO)c1Sc1ccccc1`: the response (percent of control binding) is 95.1% (inactive).
As for `Cc1ccc(NC(=O)CNCc2ccccn2)cc1S(=O)(=O)N(C)C`, the response (percent of control binding) was 97.7% (inactive).
As to `O=C(COC(=O)CC1CC2CCC1C2)NC(=O)NC1CCCC1` (stereo unspecified), the response (percent of control binding) is 102% (inactive).
Take `COc1ccc(COCC(O)CN2CCC(C(N)=O)CC2)cc1` (stereo unspecified): the response (percent of control binding) is 104% (inactive).
As to `COCCCN1C(=O)C(=O)/C(=C(/O)c2ccc3c(c2)CC(C)O3)C1c1cccnc1` (stereo unspecified), the response (percent of control binding) was 89.7% (inactive).
For `Cc1cc(=O)oc2cc(OCCC[n+]3ccccc3)ccc12`, the response (percent of control binding) was 101% (inactive).
To `Cc1noc(C)c1S(=O)(=O)N(C)Cc1ccccc1` belongs 98% (inactive); to `CCCCCN(C(=O)NC(=O)Nc1cccc(C)c1C)S(C)(=O)=O`, 102% (inactive); to `O=C(COC(=O)/C(=C/c1cccs1)c1cccs1)NCc1ccccc1Cl`, 85.8% (inactive).
`Cc1ccc(C(=O)NCC(=O)O)s1`: the response (percent of control binding) is 102% (inactive).
Turning to `CC(NC(=O)C1CCC(CNc2c(N3CCOCC3)c(=O)c2=O)CC1)c1ccccc1` (stereo unspecified), the response (percent of control binding) was 99.7% (inactive).
With `COc1ccc(CC(=O)N[C@@H](CCSC)c2nc3ccccc3[nH]2)cc1`, the response (percent of control binding) was 106% (inactive).
With `C=CCNC(=O)COC(=O)c1ccccc1C(=O)N(C)C1CCCCC1`, the response (percent of control binding) was 103% (inactive).
As for `CCOc1cc2[nH]c(=S)n(CCN3CCCCC3C)c(=O)c2cc1OCC` (stereo unspecified), the response (percent of control binding) is 111% (inactive).
For the compound `O=C(COc1ccccc1)N1CCc2ccccc2C1`, the response (percent of control binding) was 101% (inactive).
For `COc1ccc(S(=O)(=O)N2CCCCCC2)cc1C(=O)OCC(=O)Nc1cc(C)on1`, the response (percent of control binding) was 100% (inactive).
Turning to `Cc1cc(C)n(CC(O)CN(c2ccccc2)S(=O)(=O)c2ccc3ccccc3c2)n1` (stereo unspecified), the response (percent of control binding) is 15% (active).
For the compound `O=C(Nc1nnc(Cc2ccc(Cl)cc2)s1)c1ccncc1`, the response (percent of control binding) was 101% (inactive).
Turning to `CCN(CC(=O)NCc1cccs1)C(=O)c1ccccc1F`, the response (percent of control binding) is 99.2% (inactive).
To `Cc1ccc2c(N)c(C(=O)c3ccccc3)sc2n1` belongs 104% (inactive); to `Cc1ccc(S(=O)(=O)N2CCOCC2)cc1C(=O)NC(=S)N(Cc1ccccc1)C(C)C`, 96.3% (inactive).
Regarding `O=S(=O)(c1ccccc1)N(CC(O)CN1CCCCC1)c1ccccc1` (stereo unspecified), the response (percent of control binding) was 101% (inactive).
Take `CCN(CC)CCNCC(=O)Nc1ccc(Oc2ccccc2)cc1`: the response (percent of control binding) is 99.5% (inactive).
With `Cn1cc(CCC(=O)N2CCCC(C(=O)c3ccc(C(C)(C)C)cc3)C2)cn1` (stereo unspecified), the response (percent of control binding) was 98.1% (inactive).
Turning to `CC(NC(=O)COC(=O)C1CCN(S(=O)(=O)c2ccccc2C(F)(F)F)CC1)c1ccccc1` (stereo unspecified), the response (percent of control binding) was 148% [activator] (active).
Regarding `CCOC(=O)c1c(/N=C/C2C(=O)CC(C)(C)CC2=O)sc(C)c1C`, the response (percent of control binding) was 113% (inactive).
Turning to `Cn1c(=NC(=O)C2CC2)sc2cc(F)cc(F)c21`, the response (percent of control binding) was 96.6% (inactive).
As for `OC(c1ccccc1)c1nccn1Cc1ccccc1` (stereo unspecified), the figure is 97.5% (inactive).
Turning to `COC(=O)c1c(NC(=O)CN2CCN(S(=O)(=O)c3ccccc3[N+](=O)[O-])CC2)sc2c1CCC(C)C2` (stereo unspecified), the response (percent of control binding) is 104% (inactive).
For `O=Cc1ccc(OCc2cn3ccccc3n2)cc1`, the response (percent of control binding) is 101% (inactive).
Take `Cc1cc(C)cc(N(C(C)C(=O)Nc2c(C)n(C)n(-c3ccccc3)c2=O)S(C)(=O)=O)c1` (stereo unspecified): the response (percent of control binding) is 104% (inactive).
On to `COc1ccc(C(=O)NNS(=O)(=O)c2ccc(C)cc2)cc1`, for which the response (percent of control binding) is 101% (inactive).
Turning to `COc1cc(/C=C(/NC(=O)c2ccc(Cl)cc2Cl)C(=O)O)cc(OC)c1OC`, the response (percent of control binding) was 75.5% (inactive).
For the compound `Cn1c(=O)c2c(n(Cc3ccccc3)c1=O)NC(=O)C2CC(=O)N1CCc2ccccc2C1` (stereo unspecified), the response (percent of control binding) is 12.1% (active).
Turning to `Clc1ccc(Nc2ncnc3c2nnn3Cc2ccccc2)cc1`, the response (percent of control binding) is 99.3% (inactive).
As for `Cc1ccc(NC(=O)NCC(c2cccnc2)N2CCOCC2)cc1` (stereo unspecified), the response (percent of control binding) is 103% (inactive).
To `Cc1ccc(/C=N/NC(=O)CSc2ccccn2)o1` belongs 101% (inactive); to `COc1ccc(C(=O)NNc2cc(C)nc(NNC(=O)c3ccc(OC)cc3)n2)cc1`, 54% (active); to `COc1cc(OC)cc(C(=O)NCCSCc2ccco2)c1`, 97.9% (inactive).
Turning to `O=C(CCCl)Nc1ccc(S(=O)(=O)NCc2ccco2)cc1`, the response (percent of control binding) was 98.5% (inactive).
As for `O=C1C2N=NN(CC(=O)N3N=C(c4cccc5ccccc45)CC3c3ccccc3)C2C(=O)N1c1ccccc1` (stereo unspecified), the figure is 90.3% (inactive); as for `CCOC(=O)C1=C(C)NC(=O)N(C(C)=O)C1c1ccc(Cl)cc1` (stereo unspecified), 103% (inactive); as for `O=C(CN1CCOCC1)Nc1c(Cl)cc(Cl)cc1Cl`, 96% (inactive).
Take `CCCn1nnnc1NC(=O)COc1ccc(Cl)cc1C`: the response (percent of control binding) is 11.9% (active).
With `CCOC(=O)CNc1nc2ccccc2n2c(C)nnc12`, the response (percent of control binding) was 99.9% (inactive).
For `Cc1nnc(-c2ccc(Oc3ccc(C)c(C)c3)c([N+](=O)[O-])c2)o1`, the response (percent of control binding) was 99.2% (inactive).
Regarding `CCSc1nc(C)c(CCOc2cccc(C)c2)c(=O)[nH]1`, the response (percent of control binding) is 101% (inactive).
`COc1ccc(NC(=S)NCC2CCN(c3ccc(OC)cc3)C2)cc1` (stereo unspecified): the response (percent of control binding) is 97.5% (inactive).
On to `O=[N+]([O-])C(=c1ccc2c(c1)N1C3=C(CCCC3)CC3CCCCC31N=2)[N+](=O)[O-]` (stereo unspecified), for which the response (percent of control binding) was 43.8% (active).
As for `O=S(=O)(c1ccc(Br)cc1)c1nc(-c2ccccc2)oc1NCc1cccnc1`, the figure is 103% (inactive); as for `O=C(O)c1ccc2c3c(cccc13)C(=O)N(OS(=O)(=O)c1ccccc1)C2=O`, 98.5% (inactive).
Regarding `O=C(NC1CCCCC1)C1CCCN(S(=O)(=O)c2ccc(Br)s2)C1` (stereo unspecified), the response (percent of control binding) is 96.9% (inactive).
For `COc1cc(OC)nc(NC(=O)CCl)n1`, the response (percent of control binding) was 100% (inactive).
Consider `O=C(O)/C=C/c1ccc(OCCCF)cc1`, for which the response (percent of control binding) is 98% (inactive).
For the compound `COc1ccc(C(=O)COC(=O)COc2ccc(C)c(C)c2)cc1`, the response (percent of control binding) was 102% (inactive).
In the case of `Cc1ccccc1Cn1nc(C)c(NC(=O)C(F)(F)F)c1C`, the response (percent of control binding) is 106% (inactive).
Regarding `CN(C)S(=O)(=O)c1cccc(-c2nn(-c3ccccc3)cc2/C=C2\SC(=S)N(CC(=O)O)C2=O)c1`, the response (percent of control binding) was 99.8% (inactive).
For the compound `Cc1ccc(C)c(NC(=O)c2ccc(OC(=O)c3ccco3)cc2)c1`, the response (percent of control binding) was 102% (inactive).
Take `NC(=O)C1(N2CCCCC2)CCN(C2CC(=O)N(Cc3ccc(N4CCCC4=O)cc3)C2=O)CC1` (stereo unspecified): the response (percent of control binding) is 97.6% (inactive).
Consider `Cc1ccc(Cn2c(SCC(=O)N/N=C/c3ccccc3OCC(=O)O)nc3ccccc32)cc1`, for which the response (percent of control binding) is 104% (inactive).
As for `COc1cccc(C(=O)NNC(=O)c2ccccc2Br)c1`, the figure is 107% (inactive); as for `CC1(C)C2CC=C(/C=N/NC(=O)c3ccc(Cl)cc3)C1C2` (stereo unspecified), 105% (inactive).
For `CC(C)(O)C#Cc1ccc(C(=O)N2CCC(C(N)=O)(N3CCCCC3)CC2)cc1`, the response (percent of control binding) was 100% (inactive).
With `CCOc1ccccc1NC(=O)c1cc(S(=O)(=O)N2CCC3(CC2)OCCO3)ccc1F`, the response (percent of control binding) is 33% (active).
As for `Cc1nc2cc(NC(=O)NC3CC3)ccc2n1C`, the response (percent of control binding) is 103% (inactive).
To `Cc1nc2cc(NC(=O)Nc3cccc(F)c3)ccc2n1C` belongs 97.9% (inactive).
As to `O=[N+]([O-])c1ccccc1Nc1ccc(O)cc1`, the response (percent of control binding) was 102% (inactive).
To `CC(=O)Nc1ccc(N2C(=O)CCC2=O)cc1C` belongs 100% (inactive); to `COc1cccc(C(=O)NCCSc2ccc(Br)cc2)c1`, 20.7% (active).
Turning to `CCc1nn(-c2cc(Oc3cccc4ccccc34)nc(-c3ccccc3)n2)c(N)c1C#N`, the response (percent of control binding) is 105% (inactive).
Turning to `Cc1cc2nc(C)n(CCCNC(=O)Nc3ccccc3)c2cc1C`, the response (percent of control binding) was 170% [activator] (active).
Turning to `NC(=O)CSc1c[nH]c2ccccc12`, the response (percent of control binding) was 27.5% (active).
Turning to `COc1ccccc1-n1cn[nH]c1=S`, the response (percent of control binding) was 102% (inactive).
